In the supplement of paper PMC10681739 one finds ETS1 binding intensity and RUNX1 binding intensity data, which are given here for 14 sequences.

Experiment [1] concerns the target T1, ETS1 (UniProt P14921).
T1 sequence: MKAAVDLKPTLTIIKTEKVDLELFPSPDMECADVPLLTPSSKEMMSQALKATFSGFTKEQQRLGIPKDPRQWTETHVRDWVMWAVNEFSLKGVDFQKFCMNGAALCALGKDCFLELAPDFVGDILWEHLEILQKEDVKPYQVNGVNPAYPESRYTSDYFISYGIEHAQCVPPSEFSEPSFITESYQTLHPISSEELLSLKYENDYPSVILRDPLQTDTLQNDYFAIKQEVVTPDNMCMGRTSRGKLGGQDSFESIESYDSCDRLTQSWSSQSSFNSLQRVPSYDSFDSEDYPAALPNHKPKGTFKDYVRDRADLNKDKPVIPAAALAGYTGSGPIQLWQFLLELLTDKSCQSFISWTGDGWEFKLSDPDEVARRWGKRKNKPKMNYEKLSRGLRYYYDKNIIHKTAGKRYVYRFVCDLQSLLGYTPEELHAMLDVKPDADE
Nature of the experiment: ETS1 binding intensity (PBM fluorescence), ETS1 alone (arbitrary fluorescence units); higher = stronger binding. The note with it: ETS1 concentration 1 nM; RUNX1 concentration 0 nM.

For experiment [2], the target named is RUNX1 (UniProt Q01196). The experiment can be described thus: RUNX1 binding intensity (PBM fluorescence), RUNX1 alone (arbitrary fluorescence units); higher = stronger binding. To be noted: RUNX1 concentration 2 nM; ETS1 concentration 0 nM. How it is done:
(§1)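 Cooperative gcPBM on 36-bp genomic probes with neighbouring ETS1 and RUNX1 sites. Recombinant human RUNX1 (2 nM) was incubated alone or with ETS1 (25 nM) and detected with anti-RUNX1 antibody plus Alexa488 secondary. Values are medians over 4 replicate spots; the RUNX1+ETS1 data were normalised to the RUNX1-only data. The probes sit in constant array flanks that are not printed.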

The target of experiment [3] is T1, ETS1. The experiment can be described thus: ETS1 binding intensity (PBM fluorescence) in presence of RUNX1, normalised to ETS1-only experiment (arbitrary fluorescence units); higher = stronger binding. To be noted: ETS1 concentration 1 nM; RUNX1 concentration 25 nM.
In experiment [4] the target is RUNX1 (UniProt Q01196). The experiment can be described thus: RUNX1 binding intensity (PBM fluorescence) in presence of ETS1, normalised to RUNX1-only experiment (arbitrary fluorescence units); higher = stronger binding. The note with it: RUNX1 concentration 2 nM; ETS1 concentration 25 nM. How it is done: as §1
Chain of RUNX1 (Q01196 whole entry): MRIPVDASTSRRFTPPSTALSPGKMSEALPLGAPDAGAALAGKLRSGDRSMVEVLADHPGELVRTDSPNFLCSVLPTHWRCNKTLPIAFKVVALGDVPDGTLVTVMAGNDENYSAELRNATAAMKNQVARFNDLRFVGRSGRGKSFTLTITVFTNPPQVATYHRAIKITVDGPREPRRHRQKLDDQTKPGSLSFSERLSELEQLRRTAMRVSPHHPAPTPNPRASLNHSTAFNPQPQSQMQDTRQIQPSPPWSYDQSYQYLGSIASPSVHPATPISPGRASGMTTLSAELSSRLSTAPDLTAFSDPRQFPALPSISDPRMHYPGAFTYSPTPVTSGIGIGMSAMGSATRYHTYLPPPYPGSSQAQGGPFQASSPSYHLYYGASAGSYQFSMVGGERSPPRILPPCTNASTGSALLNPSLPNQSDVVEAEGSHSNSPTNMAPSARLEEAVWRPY
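For RUNX1 binding intensity (PBM fluorescence) in presence of ETS1, normalised to RUNX1-only experiment in this document: Full-length recombinant human ETS1 or RUNX1 bound to double-stranded 36-bp genomic probes on microarrays, detected by protein-specific primary antibody and Alexa488 secondary, spot fluorescence as median of four replicate spots.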
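For RUNX1 binding intensity (PBM fluorescence), RUNX1 alone in this document: Full-length recombinant human RUNX1 bound to double-stranded 36-bp genomic probes on a high-density microarray, scored as Alexa488 fluorescence per spot via anti-RUNX1 antibody, median of four replicate spots.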

Take AATCATCAGGGAAATGCAAATCAAAACCACAATCAG: the ETS1 binding intensity came out at 547 with ETS1 [1] and 1200 with ETS1 [3]. Further, the figures for the RUNX1 binding intensity in the experiment with RUNX1 [2] and in the experiment with RUNX1 [4] were 1480 and 1300, respectively.
On the same counts, the results for ACGTGATGGCAGTCTTCCTGCCCACAAGTTCTGGTC are 422, 486, 1250 and 1440.
For TGCTTTTCAGGTGCAGGAAGTGGTTTGCCTTTGCCC, the ETS1 binding intensity with ETS1 [1] was 7810; with ETS1 [3] it was 11000. The RUNX1 binding intensity in the experiment with RUNX1 [2] came out at 788; with RUNX1 [4], 1200.
On the same counts, the results for TTACCATCGCCCTTCCTGTGGGCTGGGAGGCCAGGT are 468, 373, 754 and 1060.
On the same counts, the results for CTTACCTACAGTTCCGCTTGCTGTGGTTTCAGTTAC are 403, 843, 1040 and 2060.
On the same counts, the results for CGCCCACCACTTCCTGCTGGCGGTCGGCAAGCGTTG are 1430, 2240, 1020 and 8670.
In the case of GGGAGGTCACATCCTGCCCGCGGTCTCAGAAAAGCT, the ETS1 binding intensity turned out to be 821 with ETS1 [1] and 989 with ETS1 [3]. The RUNX1 binding intensity with RUNX1 [2] was 782; with RUNX1 [4] it was 2080.
In the same order, the values of CAGCACGCAGGAAGCACATGTGGTGGGGCTCTTCCA are 674, 759, 742 and 1030.
In the same order, the values of GCTCATTTATGCATCCTGTGGTCTGTGTGTGTTTCG are 569, 831, 984 and 1390.
In the same order, the values of ACTCCAGAGGAAGTGGCAAGACGAGCGCGGTAACGG are 1080, 1560, 728 and 1330.
Turning to CACCAGGACGCAACAGGAAACCACAAAGGCCTGAGA, the ETS1 binding intensity came out at 2390 with ETS1 [1] and 6500 with ETS1 [3]. Besides, the results for the RUNX1 binding intensity with RUNX1 [2] and in the experiment with RUNX1 [4] were 2660 and 5270, respectively.
On the same counts, the results for ACTGGCTTCACTTCCTCCGCGGTTCCTCGGAGCCGC are 497, 514, 917 and 1730.
As for GGGACGGGGAGGGCAGGATGTGGTCGCTCTTCCCTC, the ETS1 binding intensity is 3320 with ETS1 [1] and 9330 with ETS1 [3]. Further, the RUNX1 binding intensity with RUNX1 [2] worked out at 822; in the experiment with RUNX1 [4] it was 1750.
In the same order, the values of GAGCTGCTCCGGAAGGGTGGTGTGTGGTCAACCTTG are 759, 1520, 876 and 1050.
